This passage reports growth results from PubChem BioAssay (NCI).

Several values for one entry are separate records, joined by “and”; a condition that tells them apart may be missing. Identical values can stand only once. The panel holds about 83,000 compounds, 20% with a hit somewhere; the sample as a whole holds those more often.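 Cell lines were cultured in 96-well plates, exposed to a single compound concentration, and assessed for percent growth 48 hours later.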 Values without a mark were called inactive. Activity calls are given as the source filed them. How the source made its calls: active means growth percent below 10; inactive means the rest.

The assay deals with MDA-MB-468 breast. Nature of the assay: NCI-60 one-dose screen, 48 h (100 = growth as untreated, 0 = no growth, -100 = all killed). To be noted: 10 µM unless noted.
On to `COc1cc(/C=C/c2c(C(C)=O)c(C)nc3ccccc23)cc(OC)c1OC`, for which the growth is -4.86% (active). The figure for `O=C1/C(=C/c2cccc(O)c2)COc2ccc(O)cc21` is 52.8%; for `C/C(=N\Nc1ccc([N+](=O)[O-])cn1)c1ccc(N)cc1` it is 99.7%; for `Cn1cc(-c2ccc3occ(-c4cccc(-c5ccncc5)c4)c3n2)cn1` it is 4.07% (active). The figure for `COc1ccc(C2=NN(C(=O)c3cc(OC)c(OC)c(OC)c3)C(c3ccc(C#N)cc3)C2)cc1OC` (stereo not given) is -25.8% (active); for `CCOC(=O)c1c(NC(=O)c2cccc(C(F)(F)F)c2)sc2c(CN3CCN(C)CC3)c(O)ccc12` it is -2.41% (active); for `Cc1ccccc1[P+](Cc1ccccc1)(c1ccccc1)c1ccccc1` it is -14.4% (active). For the molecule `COc1cc(/C=C/C(=O)c2ccccc2)cc(OC)c1OC`, the growth was 64.7%. With `COc1cc(C(=O)NN=C2c3ccccc3-c3ccccc32)cc(OC)c1OC`, the growth was -3.4% (active). With `O=c1[nH]c(=S)[nH]c2nc[nH]c12`, the growth was 100%. The figure for `CC[C@@]1(O)C(=O)OCc2c1cc1n(c2=O)Cc2cc3c(CN(C)C)c(O)ccc3nc2-1` is -58.2% (active); for `Nc1ccc2c(c1)Cc1cc(N)c(Br)cc1-2` it is 81.9%.

With `COc1ccccc1C(C)=O`, the growth is 108% and 111%. `COc1ccc2cc(C(C)C(=O)Nc3ccc(S(=O)(=O)Nc4cc(C)on4)cc3)ccc2c1` (stereo not given): the growth is 114%. Consider `N#CSCC1CC(O)(c2ccccc2)C(c2ccccc2)C(c2ccc(F)cc2)O1` (stereo not given), for which the growth is -13.4% (active). Next, `CC1(C)CCc2cc(-c3ccn(S(=O)(=O)c4ccc(Cl)cc4)n3)ccc2O1`: 48.9%. Take `O=S1(=O)CCC(N(/N=C/c2ccco2)c2ccccc2)C1` (stereo not given): the growth is 108%.

For the molecule `C=C1C(=O)O[C@H]2[C@H]1CC/C(COC(=O)Nc1nc3ccccc3[nH]1)=C\CC[C@@]1(C)O[C@@H]21`, the growth is 36.9%. The figure for `C[C@@H](c1ccccc1)[C@@H](C(=O)O)c1ccccc1` is 96.7%. The figure for `CN(C)CCn1c2ccc(N)cc2c2nc3ccccc3nc21` is 23.7%; for `COc1ccccc1C(=O)/C=C/c1cc2cccc(OC)c2[nH]c1=O` it is -43.9% (active); for `COc1ccc2[nH]cc(C(c3cc(F)cc(F)c3)c3c[nH]c4ccc(OC)cc34)c2c1` it is 89.6%. Next, `COc1ccc(N2CCN(c3nc(-c4ccccc4)c(C#N)c(=O)[nH]3)CC2)cc1`: 97.9%; `COc1cc(CNCCCCCCN2C(=O)c3cccc4cccc(c34)C2=O)ccc1O`: 47.2%. For the molecule `CCCCC(CC)COC(C)=O` (stereo not given), the growth is 106%. As for `COc1ccc(Cn2c(Br)c3c(c2-c2cc(OC)c(OC)c(OC)c2)CCc2sc(NC(=O)c4ccc(OC)cc4)nc2-3)cc1`, the growth is 98.8%.

`O=C(Nc1cccc([N+](=O)[O-])c1)c1cc2ccccc2cc1O`: the growth was -42.8% (active). Consider `CC(=O)Nc1nc2c(s1)C1=CC[C@H]3[C@@H]4CC[C@H](C(C)=O)[C@@]4(C)CC[C@@H]3[C@@]1(C)CC2`, for which the growth was 69.7%. Next, `COc1ccccc1C(C[N+](=O)[O-])c1c(-c2ccccc2)[nH]c2cc(C)ccc12` (stereo not given): 44.4%. The figure for `CCC(CC)n1c(=O)c(SC2=NC3C(NN2)N(CC)C(=O)N3CC)c(C(=O)O)c2ccccc21` (stereo not given) is 23%. Turning to `CSCCC(C(=O)O)N1C(=O)/C(=C/c2ccc(O)c(O)c2)SC1=S` (stereo not given), the growth is 100%. `COc1cc(/C=C2\C(=O)Nc3ccc(Br)cc32)cc(OC)c1OC`: the growth is 16.9%.

As for `COc1cc(/C=C/C(=O)c2c(-c3ccc(F)cc3)nc3sc(C)nn23)cc(OC)c1OC`, the growth is 23.9%. As for `COC(=O)Nc1ccc(NC(=O)OC)cc1`, the growth was 97.3%. The figure for `Fc1ccc(-c2nc(-c3nc4ncccc4[nH]3)cc3c2[nH]c2ccccc23)cc1F` is 49.5%; for `Cc1ccc(C2=NN3C(C2)c2cc(Br)ccc2OC32CCN(Cc3ccccc3)CC2)o1` (stereo not given) it is 105%; for `C#CC(C(C)C)N(CCO)CCCC` (stereo not given) it is 103%.

In the case of `COc1nc2c(cc1S(=O)(=O)c1ccccc1)CCc1c-2cnn1-c1ccccc1Cl`, the growth is 40.4%. Take `FC(F)(F)c1ccc2c(c1)n1cnnc1c1nncn21`: the growth is 105%. Regarding `Ic1ccc(Nc2nc3nonc3nc2Nc2ccc(I)cc2)cc1`, the growth was -4.36% (active).
